# The supplement of paper PMC3334620
# Whole data set: some 33,000 sequences, median “E-score (-0.5 to 0.5)” near -0.016, cut for the highest 2% near 0.32. Shown is part of a subset that was picked to be rich in the highest values.
# Molecular target: T1, Stp1 (UniProt B3LFK1)
# T1 sequence: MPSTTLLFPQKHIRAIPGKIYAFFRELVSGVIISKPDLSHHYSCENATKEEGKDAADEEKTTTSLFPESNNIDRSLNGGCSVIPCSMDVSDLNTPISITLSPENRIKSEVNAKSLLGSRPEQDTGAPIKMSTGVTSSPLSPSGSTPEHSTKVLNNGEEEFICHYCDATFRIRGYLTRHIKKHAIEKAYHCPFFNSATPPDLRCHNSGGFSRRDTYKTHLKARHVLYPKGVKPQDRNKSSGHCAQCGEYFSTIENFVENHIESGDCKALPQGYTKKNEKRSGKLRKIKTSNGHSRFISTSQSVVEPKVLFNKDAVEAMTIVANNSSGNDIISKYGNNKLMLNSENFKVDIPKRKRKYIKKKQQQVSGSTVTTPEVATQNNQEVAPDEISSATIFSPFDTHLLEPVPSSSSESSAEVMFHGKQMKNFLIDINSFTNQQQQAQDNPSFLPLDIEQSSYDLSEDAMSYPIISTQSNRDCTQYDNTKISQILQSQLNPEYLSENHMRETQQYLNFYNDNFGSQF
# Assay: PBM E-score (8-mer binding enrichment) (E-score (-0.5 to 0.5)); higher = stronger / more preferred TF binding
# Settings: protein concentration: 200 nM; construct: GST-full length
# Method: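 Universal 'all 10-mer' protein binding microarrays (Agilent AMADID 015681) probed with GST-tagged S. cerevisiae TFs (full-length or DBD) made by in vitro transcription/translation (PURExpress), about 100-200 nM. Bound TF was detected with fluorescent anti-GST. Each ungapped 8-mer (which stands for itself and its reverse complement) is scored by the PBM enrichment score (E-score), a modified Wilcoxon-Mann-Whitney statistic from -0.5 to +0.5, computed with the Universal PBM Analysis Suite. Scale: above 0.35 generally sequence-specific binding.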
row,Sequence,PBM E-score
1,CGGCGCAG,0.428
2,GCCGTGAC,0.294
3,AGCGGCGG,0.337
4,GATACGGA,0.285
5,ATGGCACG,0.354
6,GCGTGCCA,0.206
7,ATGGCAGC,0.00395
8,CCGCGGAA,0.183
9,CACACGGG,0.235
10,AGTTGGGG,-0.209
11,CTGAGGCA,0.192
12,CTGCGGCA,0.422
13,GCCGGCGA,-0.00476
14,GAGCTCTA,-0.101
15,GACGGCCC,0.069
16,ACCTTTCC,-0.194
17,CCGTGGGA,0.047
18,AGGTGGCC,-0.294
19,GTGCCTTA,0.367
20,GAGATTAC,-0.0779
21,CGCGGCCA,0.269
22,CGCCGCAC,0.478

row,Sequence,PBM E-score
1,CCGAGCCG,0.334
2,ACACGAAA,0.0839
3,ACGGCGTG,0.455
4,AAGGCATG,0.158
5,AGGCGGGA,-0.183
6,AACGAGAC,-0.0773
7,CGTAATAC,0.186
8,CGATTCCG,-0.0394
9,CGCGCTGC,0.122
10,AGGCGGGG,0.023
11,GCTTGAAC,0.111
12,GGCATCGA,0.327
13,CCCGCTCC,-0.241
14,GGCGCGCC,0.423
15,GGGGCCCC,-0.2
16,AGCGAGGC,0.197
17,AGACACGG,0.363
18,TAAAGTGA,0.135
19,CTCGCGCC,0.295
20,AGGCAATC,0.114
21,CGGCACTC,0.365
22,ACTTTGTC,0.0794

row,Sequence,PBM E-score
1,CACCGTCG,-0.114
2,ATGGCTTG,-0.0553
3,AGTACGGC,0.436
4,AGAGGCGA,0.135
5,CAGCCGTA,0.306
6,AGGCATCA,0.215
7,ATAAACAT,0.222
8,AAACGGAG,0.18
9,AGCCCGCC,-0.0384
10,AACGGCCT,0.151
11,AAAACGCG,0.251
12,CCGTTAGC,0.0331
13,AAAAGGCT,0.0632
14,TACGGTAA,0.157
15,CCTCGGCA,0.282
16,ACGCGGCC,0.326
17,CCTTGATC,0.1
18,ATGAGGCA,0.332
19,CCATATGG,0.0408
20,CCCAGTCG,-0.267
21,AAACGGTC,0.0651
22,ACCGGCGA,0.134

row,Sequence,PBM E-score
1,GTACGGGA,0.0383
2,CAGTGCCC,0.108
3,TAGCTGAA,-0.0818
4,AGTGCCTC,0.347
5,ACGGCGTA,0.448
6,CGAGGAGA,-0.162
7,ACAGATAA,-0.0189
8,AGGGCACT,0.239
9,AAGTGCCG,0.453
10,GCGATGTA,0.16
11,CAGCGCCG,0.446
12,CCTGGGCC,-0.181
13,AACTGGAT,0.0626
14,TAATAGTA,0.24
15,GGGGCACA,0.0124
16,GCCGCCAC,0.0605
17,GCCTGGAA,-0.133
18,CGCGCGCG,0.405
19,GCGCCTCC,0.293
20,ACCCGTGC,0.237
21,AAGCGGCG,0.458
22,GAGCGGAA,0.141

row,Sequence,PBM E-score
1,ACGGCTGG,0.139
2,ACCGTGGG,-0.27
3,TCCGGCAA,-0.00549
4,CGCACGGA,0.39
5,AACGCCGT,0.482
6,CCTCCAGC,-0.217
7,CAGCGATC,-0.127
8,GTCGTCAC,-0.0794
9,ACCCGTGA,-0.0351
10,CTCCGTGC,0.228
11,CGGCGGCC,0.214
12,GTTGTGGA,-0.0929
13,ACATAGTC,-0.0859
14,ATACCACA,0.0264
15,CCGCGCGG,0.469
16,AAAACGGC,0.403
17,ATCGGCCG,0.15
18,CAAGGCTC,0.0922
19,CGGCCGGA,-0.15
20,AGGCAAAC,0.118
21,ACCGCAAC,-0.0924
